SENP6 inh: SENP6 protease inhibitors, primary screen, biochemical, luminescence, uHTS | Recombinant SENP6 catalytic domain, aminoluciferin luminescence | AID 2599, 2010 | Sentrin-specific protease 6 (Homo sapiens), Q9GZR1 | inhibition, % at 10 µM | 330,000 tested, 1.8% active;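 active = inhibition above about 50% at the single tested dose, limit read from the data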;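 note: plate controls were DMSO wells with enzyme for no effect and DMSO wells lacking enzyme for full effect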
C8 TRAIL sens: viability loss with TRAIL in NB7+C8 cells, primary screen, TRAIL sensitizer project, cell-based, ATPlite luminescence; AID 624354, 2012; inhibition (viability loss, TRAIL sensitization), % at 10 µM; 360,000 tested, 1% active;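 active = compounds causing at least 50% loss of cell viability in the single-dose screen, relative to plate controls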
SENP7 inh: SENP7 protease inhibitors, primary screen, biochemical, luminescence, uHTS | Sentrin-specific protease 7 (Homo sapiens), Q9BQF6 | 330,000 tested, 1.5% active | recombinant SENP7, Z-RLRGG-aminoluciferin luminescence, 40 min | inhibition, % at 5 µM | AID 434973, 2010;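 active = inhibition above about 50% at the single test dose, limit read from the data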;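 note: plate controls were DMSO with enzyme for no effect and no enzyme buffer wells for full effect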
Target sequence (Q9BQF6 706-1050 limits assumed): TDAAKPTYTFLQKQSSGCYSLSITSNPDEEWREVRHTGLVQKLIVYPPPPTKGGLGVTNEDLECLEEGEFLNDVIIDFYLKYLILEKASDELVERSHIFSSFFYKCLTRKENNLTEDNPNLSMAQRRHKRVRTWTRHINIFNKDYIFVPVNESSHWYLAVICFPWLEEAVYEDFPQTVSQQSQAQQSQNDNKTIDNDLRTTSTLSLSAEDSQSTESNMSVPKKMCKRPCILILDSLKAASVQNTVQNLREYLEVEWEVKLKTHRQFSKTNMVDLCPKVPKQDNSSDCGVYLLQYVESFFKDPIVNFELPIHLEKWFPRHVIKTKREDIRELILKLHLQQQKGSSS
PPC-1+TRAIL kill: compounds killing PPC-1 cancer cells with TRAIL present, primary screen, TRAIL potentiator project, ATPLite luminescence, uHTS; 220,000 tested, 0.41% active; cell killing (% activity), % at 4 µM or 5 µM; PPC-1 cells + TRAIL, ATPLite viability luminescence; AID 1443, 2008;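 active = cell killing above 50% in the first pass at 4 µM, then a duplicate retest at 5 µM averaging 50% or more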;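 note: plate controls were cells with TRAIL plus DMSO for no effect and medium-only wells lacking cells for full effect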
SENP8 block-1: human SENP8 protease inhibitors, primary screen, biochemical, fluorescence, Nedd8 protein substrate, uHTS. recombinant SENP8. inhibition, % at 20 µM. 360,000 tested, 0.64% active; in the data active = inhibition mostly above about 40%, no sharp cut-off; inactive = mostly below about 27%
SENP8 block-2: SENP8 protease inhibitors, primary screen, biochemical, luminescence. Sentrin-specific protease 8 (Homo sapiens), Q96LD8. purified SENP8, Z-RLRGG-aminoluciferin cleavage. 330,000 tested, 1.2% active. AID 2540, 2010. inhibition, % at 10 µM; in the data active = inhibition above about 50%
SENP8 confirm: SENP8 protease inhibitors, retest, confirmation, biochemical, luminescence, single concentration; Recombinant SENP8, Z-RLRGG-aminoluciferin luminescence, 60 min; shares compounds with SENP7 inh; 6,200 tested, 40% active; inhibition, % at 12.5 µM;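 active = mean inhibition across replicates above about 50%, limit read from the data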
SENP6 conf: SENP6 protease inhibitors, confirmation, biochemical, luminescence, single concentration; shares compounds with SENP7 inh; recombinant SENP6, Z-RLRGG-aminoluciferin luminescence; inhibition, % at 12.5 µM; 6,200 tested, 58% active; AID 488915, 2010
SENP7 confirm: SENP7 protease inhibitors, retest, confirmation, biochemical, luminescence, single concentration | shares compounds with SENP7 inh | recombinant SENP7, Z-RLRGG-aminoluciferin luminescence, 40 min | inhibition, % at 12.5 µM | 6,200 tested, 69% active | AID 488917, 2010
Casp3 SENP sel: caspase-3 protease inhibitors, confirmation, selectivity assay for SENP inhibitor project, biochemical, single concentration; shares compounds with SENP7 inh; purified caspase-3, Z-DEVD-aminoluciferin luminescence, 60 min; inhibition, % at 12.5 µM; 6,200 tested, 60% active; AID 488918, 2010;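 active = mean inhibition above about 50%, limit read from the data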;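 note: plate controls were enzyme with DMSO for no effect and wells without caspase-3 for full effect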
SENP luc ctr: luminescence interference (SENP counter-screen); inhibition, % at 12.5 µM; Pre-incubated SENP8/Z-RLRGG-aminoluciferin, luciferase luminescence interference; 6,200 tested, 39% active; shares compounds with SENP7 inh;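 active = mean inhibition above about 50% when retested at one dose, limit read from the data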;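 note: plate controls were DMSO wells with completed reaction for no effect and substrate without enzyme for full effect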
* = called active by the depositor; i = inactive; x = no result given. Shown are actives, neighbours in structure and some others; about 3% of the full set was active somewhere.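 Rule for the calls, unless noted: active = mean inhibition above about 50% in the one-dose retest (limit read from the data); inactive = the rest.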

SMILES	SENP6 inh	C8 TRAIL sens	SENP7 inh	PPC-1+TRAIL kill	SENP8 block-1	SENP8 block-2	SENP8 confirm	SENP6 conf	SENP7 confirm	Casp3 SENP sel	SENP luc ctr
Cc1nc(N/N=C\c2ccc3c(c2)OCO3)sc1C	50.4*	4.6	2.5	x	-67.8	-0.8	36.6	43.5	75.0*	20.7	36.1
CN(CC(=O)NCCc1ccccc1)Cc1ccco1	-13.1	-4.5	1.1	x	-2.9	-1.3	x	x	x	x	x
O=C(Nc1ccc2c(c1)OCO2)c1c(F)cccc1F	29.2	16.5	7.7	20.0	11.5	-6.7	x	x	x	x	x
COc1cccc(NC(=O)c2ccccc2F)c1	51.3*	36.7	45.5	x	-7.2	49.3	25.2	19.1	67.0*	72.0*	53.1*
O=C(Nc1ccc2c(c1)CCC2)c1ccccc1F	92.0*	56.7*	79.7*	6.1	32.7	70.2*	11.2	85.9*	98.9*	85.2*	84.7*
CCc1cccc2c(C(=O)CSc3nnc(C4CC4)o3)c[nH]c12	7.3	-4.1	1.8	x	6.4	3.7	x	x	x	x	x
COc1cccc(N2CCN(c3ncnc4c3[nH]c3ccccc34)CC2C)c1 (configuration not stated)	-20.2	x	0.7	21.3	x	0.7	x	x	x	x	x
N#CC1(Nc2cccc(Cl)c2)CCCC1	x	-12.6	x	x	6.2	x	x	x	x	x	x
Nc1ccc(-c2nc3ccc([N+](=O)[O-])cc3[nH]2)cc1	50.5*	17.6	41.7	1.7	36.7	30.1	41.0	37.6	73.4*	47.1	38.9
CCO/C=C1/C(=O)N(c2ccc(OC)cc2)C(=O)c2ccccc21	62.6*	-9.5	26.2	-5.0	-351.2	5.7	26.4	70.2*	35.8	24.7	-1.8
O=C(Nc1ccccn1)c1ccc2ccccc2c1O	63.5*	5.6	25.4	x	i	43.1	49.4	45.3	76.5*	62.7*	59.4*
COc1ccccc1C(=O)Nc1ccc2c(c1)OCCO2	53.1*	33.7	43.0	36.8	13.1	16.0	31.5	30.2	70.6*	69.2*	52.2*
O=C(Nc1ccc(Cl)cc1)Nc1ccc(S(=O)(=O)Nc2ncccn2)cc1	12.0	-1.9	-5.1	10.6	5.8	7.7	x	x	x	x	x
CCOC(=O)C1=C[C@@H](C2CCCCC2)N(S(=O)(=O)c2ccc([N+](=O)[O-])cc2)[C@H]1c1ccccc1	x	-8.6	x	x	8.5	x	x	x	x	x	x
CCOC(=O)c1cc(-c2ccc(F)cc2)n(CC(=O)NCc2cccnc2)c1C	4.0	1.5	2.1	-11.3	1.9	6.5	x	x	x	x	x
COc1cccc(/C=N/Nc2ncnc(N)c2[N+](=O)[O-])c1OC	68.3*	43.1	71.9*	-2.3	20.2	16.7	38.4	46.1	64.4*	77.0*	20.8
O=C(/C=C\Nc1cccc(F)c1)c1cccs1	94.4*	27.0	92.4*	30.9	-283.9	88.8*	95.6*	96.9*	102.0*	93.3*	94.8*
